24 compounds from PubChem BioAssay (NCATS) can be followed below.

“And” between values parts separate entries of the source, which are not always exact repeats. Equal entries are not always repeated. Inconclusive results are not listed. A call without a number means that no potency is given here. The source made the active and inactive calls. Calls follow the shape of the dose curve; as a rule, active = well fitted curve in the direction sought with a large enough effect; inconclusive = small, poorly fitted or top-dose-only effect, or another doubt; inactive = no such curve, though single readings can be large; an effect the other way counts as inactive or inconclusive. Where a SMILES comes first, the peptide text is derived from it. [ ]: non-standard residue; d: D form. pGlu = O=C1CC[C@@H](C(=O)O)N1; Thz = O=C(O)[C@@H]1CSCN1

The test system of experiment [1] is Zika virus NS2B-NS3 protease. The experiment is described as follows: Primary screen GU AMC qHTS for Zika virus inhibitors (AID 1347154). Also: nearly all actives have a fitted effect of over 70% in size. Also: potency is read from the fitted curve at half-maximal effect. Put shortly:
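Unlinked Zika NS2B hydrophilic domain–NS3 protease complex at 25 nM in 10 mM Tris-HCl pH 8.0, 0.01% Tween 20, with an AMC peptide substrate. Fluorescence change (340/450 nm) over 15 min at room temperature, normalized to controls, fitted to 4-parameter Hill.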

Experiment [2] deals with Zika virus NS2B-NS3 protease (linked construct). The experiment is described as follows: Primary screen NINDS Rhodamine qHTS for Zika virus inhibitors (AID 1347160). Also: nearly all actives have a fitted effect of over 55% in size. Also: potency is read from the fitted curve at half-maximal effect. Put shortly:
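Aprotinin served as in-plate control. Conditions: 25 nM linked NS2B-NS3, pH 8.0 Tris buffer, titrated compounds, 15 min preincubation and 15 min reaction with 1.5 microM Rhod110 substrate at room temperature.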
In general terms: In qHTS, concentration-response curves come from the screen itself.

Experiment [3] can be described thus: Confirmatory screen GU Rhodamine qHTS for Zika virus inhibitors qHTS (AID 1347157). Also: potency is read from the fitted curve at half-maximal effect; nearly all actives have a fitted effect of over 70% in size. The following applies: purified enzyme assay, Rhodamine110 substrate fluorescence, 15 min. Put shortly: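 Noncovalent NS2B hydrophilic domain/NS3 protease complex (25 nM final) in 10 mM Tris-HCl pH 8.0, 0.01% Tween 20, preincubated 15 min with compounds (up to 114 microM), then 1.5 microM Rhodamine110 substrate. Fluorescence change over 15 min fitted to 4-parameter Hill.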

Experiment [4] can be described thus: ZIKV-mCherry secondary qHTS for Zika virus inhibitors (AID 1347158). Also: top concentration of the series differs between compounds. Put shortly:
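Compounds were tested in Vero monkey kidney cells infected with recombinant mCherry-expressing Zika virus at MOI 1 for 48-72 h at 37 °C. Fixed cells were nuclear-stained and imaged, and infection rate was taken as the fraction of mCherry-positive cells.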

Experiment [5] is described as follows: Confirmatory screen NINDS Rhodamine qHTS for Zika virus inhibitors (AID 1347161). Also: nearly all actives have a fitted effect of over 60% in size. Also: potency is read from the fitted curve at half-maximal effect. The procedure, abridged: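 Kinetic fluorescence (Ex 480 nm, Em 540 nm) over 15 min with 1.5 microM Rhodamine110 peptide and 25 nM linked protease.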
Experiment [6] has as its system Zika virus NS2B-NS3 protease (linked). In words: 384 well plate NINDS AMC confirmatory qHTS for Zika virus inhibitors (AID 1347163). Also: potency is read from the fitted curve at half-maximal effect; nearly all actives have a fitted effect of over 50% in size. The following applies: Recombinant NS2B-NS3 protease, Ac-VKTGKR-AMC fluorescence. The procedure, abridged: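 Fluorescence at 355/460 nm was read after 25 minutes of cleavage of 30 microM Ac-VKTGKR-AMC at room temperature, in the dark. Before substrate addition, compounds (up to 1 mM final) sat ~15 minutes with 5, 30 or 60 nM linked protease. Signals were normalized to no-enzyme and no-inhibitor wells.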

Experiment [7] relates to Zika virus NS2B-NS3 protease (unlinked complex). In words: Primary screen GU Rhodamine qHTS for Zika virus inhibitors: Unlinked NS2B-NS3 protease assay (AID 1347159). Also: nearly all actives have a fitted effect of over 60% in size. Also: potency is read from the fitted curve at half-maximal effect. Put shortly:
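Buffer 10 mM Tris-HCl pH 8.0, 0.01% Tween 20. Unlinked protease 25 nM; compound preincubation 15 min, RT, protected from light. Substrate Rhod110, 1.5 microM; ~15% conversion in 15 min.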

The test system of experiment [8] is Zika virus NS2B-NS3 protease (linked construct). In words: 384 well plate NINDS Rhodamine confirmatory qHTS for Zika virus inhibitors (AID 1347164). Also: potency is read from the fitted curve at half-maximal effect; nearly all actives have a fitted effect of over 65% in size. The procedure, abridged: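 Cleavage of Ac-LKRR-Rhodamine 110 (10 microM final) by linked protease (final 5, 30 or 60 nM) was followed as fluorescence at 485/538 nm after 25 min, room temperature, dark. Compounds preincubated ~15 min.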

Consider `CN(C)CCn1nnnc1SCC1=C(C(=O)O)N2C(=O)[C@@H](NC(=O)Cc3csc(N)n3)[C@H]2SC1`, for which the Potency entry in experiment [1] was “inactive”.

In the case of `CC1(C)[C@@H](O[C@H]2O[C@H](C(=O)O)[C@@H](O)[C@H](O)[C@H]2O[C@@H]2O[C@H](C(=O)O)[C@@H](O)[C@H](O)[C@H]2O)CC[C@]2(C)[C@H]3C(=O)C=C4[C@@H]5C[C@@](C)(C(=O)O)CC[C@]5(C)CC[C@@]4(C)[C@]3(C)CC[C@@H]12`, the Potency result in experiment [2] is “inactive”.

Take `O=C(O)c1ccccc1Nc1cccc(C(F)(F)F)c1`: the Potency result in experiment [1] is “inactive”.

On to `O=C(Nc1cccc(C(=O)Nc2ccc(S(=O)(=O)O)c3cc(S(=O)(=O)O)cc(S(=O)(=O)O)c23)c1)Nc1cccc(C(=O)Nc2ccc(S(=O)(=O)O)c3cc(S(=O)(=O)O)cc(S(=O)(=O)O)c23)c1`, for which the Potency result in experiment [1] is “inactive”. The Potency was 2.82 µM (active) and 1.41 µM (active) in experiment [3]; 2 µM (active) and 1.26 µM (active) in experiment [5]; 22.4 µM (active) in experiment [6]. The compound was classed as inactive in experiment [4].

For `CC1(C)S[C@@H]2[C@H](NC(=O)[C@H](N)c3ccc(O)cc3)C(=O)N2[C@H]1C(=O)O`, the Potency result in experiment [7] and in experiment [2] was “inactive” throughout.

Turning to `CN1CCN(c2cc3c(nn2)Oc2ccccc2N3C)CC1`, in experiment [1], the Potency is 9.89 µM (active). Also, the Potency result in experiment [5] was “inactive”.

`CN(C)[C@@H]1C(=O)C(C(=O)NCN2CCCC2)=C(O)[C@@]2(O)C(=O)C3=C(O)c4c(O)cccc4[C@@](C)(O)C3C[C@@H]12` (stereo partly drawn): the Potency entry in experiment [1] was “inactive”. Moreover, the compound was called inactive in experiment [4]. In addition, the Potency is 0.891 µM (active) in experiment [6] and 44.7 µM (active) in experiment [8].

Take `C[C@H](O)[C@H](O)[C@H]1CNc2nc(N)[nH]c(=O)c2N1`: the Potency entry in experiment [7] and in experiment [2] was “inactive” in each case.

As for `[O-][n+]1ccccc1SSc1cccc[n+]1[O-]`, in experiment [1], the Potency entry is “inactive”.

For `O=C(O)CC1CC(c2ccccc2)=NO1` (stereo not drawn), the Potency result in experiment [7] is “inactive”.

Take `CCCCCCCCCCCCOCCO`: the Potency entry in experiment [1] is “inactive”.

Turning to `COC(=O)[C@H]1[C@H]2C[C@@H]3c4[nH]c5cc(OC)ccc5c4CCN3C[C@H]2C[C@@H](OC(=O)/C=C/c2cc(OC)c(OC)c(OC)c2)[C@@H]1OC`, the Potency result in experiment [7] and in experiment [2] was “inactive” each time.

Take `O=C1CC[C@@H](C(=O)N2CSC[C@H]2C(=O)O)N1` ([pGlu]-[Thz]-OH): the Potency entry in experiment [7] and in experiment [2] was “inactive” in each case.

On to `Cc1ccc2c(n1)Oc1ccc(C(C)C(=O)OCC(=O)N(C)C)cc1C2` (stereo not drawn), for which the Potency result in experiment [7] and in experiment [2] was “inactive” each time.

As for `CC(=O)O[C@H]1C[C@@]2(C)[C@@H](C[C@@H](O)[C@H]3[C@@]4(C)CC[C@@H](O)[C@@H](C)[C@@H]4CC[C@@]32C)/C1=C(\CCC=C(C)C)C(=O)O`, the Potency entry in experiment [7] and in experiment [2] was “inactive” throughout.

For the compound `COc1ccnc2c1CCCCC2S(=O)c1nc2ccccc2[nH]1` (stereo not drawn), in experiment [1], the Potency was 35.5 µM (active).

Consider `COc1cc(CNC(=O)CCCC/C=C/C(C)C)ccc1O`, for which the Potency entry in experiment [7] and in experiment [2] was “inactive” each time.

Take `c1ccc2sc(SSc3nc4ccccc4s3)nc2c1`: in experiment [1], the Potency result is “inactive”.

Turning to `O=c1cc(-c2ccccc2)oc2c(O)c(O)ccc12`, the Potency in experiment [2] is 6.97 µM (active).

As for `CC1(C)[C@@H](O)CC[C@]2(C)[C@H]3C(=O)C=C4[C@@H]5C[C@@](C)(C(=O)O)CC[C@]5(C)CC[C@@]4(C)[C@]3(C)CC[C@@H]12`, the Potency was 17.8 µM (active) in experiment [7] and 14.1 µM (active) in experiment [2].

Consider `O=C(O)Cc1ccc2c(c1)C(=O)c1ccccc1CO2`, for which the Potency result in experiment [1] is “inactive”.

Take `C/C(=N\O)c1ccc(OCC(=O)N2CCCCC2)cc1`: the Potency entry in experiment [1], in experiment [7] and in experiment [2] was “inactive” throughout.

Consider `CCCCCCCCCCCCCCCC(=O)OC(C)C`, for which the Potency result in experiment [1] was “inactive”.

Take `COc1ccc(/C=C/C(=O)Nc2ccccc2C(=O)O)cc1OC`: the Potency result in experiment [7] and in experiment [2] was “inactive” each time.
